According to PubChem BioAssay (NCI):
About 83,000 compounds went through this panel and 20% of them were active in at least one assay; those are over-represented in the sample as a whole.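 Single-concentration screen, 48 h exposure, 96-well plates. Endpoint: percent growth. Below 10 = active.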 Calls of active or inactive are those of the source.

Columns and labels:
Test in all cases: NCI-60 one-dose screen, 48 h (100 = growth as untreated, 0 = no growth, -100 = all killed)
Details in all cases: 10 µM
SK-MEL-2 melanoma = tested on: SK-MEL-2 melanoma
EKVX NSCLC = tested on: EKVX NSCLC
SN12C renal = tested on: SN12C renal
UO-31 renal = tested on: UO-31 renal
TK-10 renal = tested on: TK-10 renal
ACHN renal = tested on: ACHN renal
CAKI-1 renal = tested on: CAKI-1 renal
A498 renal = tested on: A498 renal
CCRF-CEM leukemia = tested on: CCRF-CEM leukemia
MOLT-4 leukemia = tested on: MOLT-4 leukemia
SR leukemia = tested on: SR leukemia
RPMI-8226 leukemia = tested on: RPMI-8226 leukemia
OVCAR-8 ovarian = tested on: OVCAR-8 ovarian
OVCAR-5 ovarian = tested on: OVCAR-5 ovarian
OVCAR-4 ovarian = tested on: OVCAR-4 ovarian
SK-OV-3 ovarian = tested on: SK-OV-3 ovarian
IGROV1 ovarian = tested on: IGROV1 ovarian
OVCAR-3 ovarian = tested on: OVCAR-3 ovarian
HS 578T breast = tested on: HS 578T breast
NCI/ADR-RES ovarian = tested on: NCI/ADR-RES ovarian

Measured: growth

COc1ccc(-c2cc(C(=O)N=Nc3c(O)[nH]c4ccc(F)cc34)c3ccccc3n2)cc1
inactive: SK-MEL-2 melanoma 128% | EKVX NSCLC 86.4% | SN12C renal 65.5% | UO-31 renal 67.6% | TK-10 renal 120% | ACHN renal 68.1% | CAKI-1 renal 87.8% | A498 renal 128% | CCRF-CEM leukemia 44.2% | MOLT-4 leukemia 21.9% | SR leukemia 22.5% | RPMI-8226 leukemia 72.2% | OVCAR-8 ovarian 59.1% | OVCAR-5 ovarian 88.5% | OVCAR-4 ovarian 52% | SK-OV-3 ovarian 101% | IGROV1 ovarian 62.3% | OVCAR-3 ovarian 59.1% | HS 578T breast 74% | NCI/ADR-RES ovarian 61.9%

O=C(CNc1nc(-c2ccccc2)cs1)Nc1ccc([N+](=O)[O-])cc1
inactive: SK-MEL-2 melanoma 31.1% | SN12C renal 16.9% | A498 renal 109% | CCRF-CEM leukemia 14.3% | MOLT-4 leukemia 15.7% | SR leukemia 10.8% | RPMI-8226 leukemia 11.7% | OVCAR-8 ovarian 17.7% | OVCAR-4 ovarian 18% | SK-OV-3 ovarian 53.9% | IGROV1 ovarian 16.6% | OVCAR-3 ovarian 13.1% | HS 578T breast 21.8%
active: EKVX NSCLC 9.52% | UO-31 renal -74.3% | TK-10 renal -58% | ACHN renal -15.8% | CAKI-1 renal 7.15% | OVCAR-5 ovarian -39.6% | NCI/ADR-RES ovarian -20.4%

COc1ccc2[nH]cc(/C=N/Nc3cccc(Cl)n3)c2c1
inactive: SK-MEL-2 melanoma 92% | EKVX NSCLC 44.2% | SN12C renal 38.7% | UO-31 renal 33.5% | TK-10 renal 91.1% | ACHN renal 47.8% | CAKI-1 renal 46.7% | A498 renal 120% | MOLT-4 leukemia 14.8% | SR leukemia 17.1% | OVCAR-8 ovarian 57.9% | OVCAR-5 ovarian 77.4% | OVCAR-4 ovarian 59.8% | SK-OV-3 ovarian 91.4% | OVCAR-3 ovarian 17.4% | HS 578T breast 49.9% | NCI/ADR-RES ovarian 22.2%
active: CCRF-CEM leukemia 9.72% | RPMI-8226 leukemia -0.856% | IGROV1 ovarian 5.42%

O=C(Cn1nc(-c2ccccc2)ccc1=O)NNC(=S)NC1CCCCC1
inactive: SK-MEL-2 melanoma 109% | EKVX NSCLC 98.6% | SN12C renal 101% | UO-31 renal 81.2% | TK-10 renal 109% | ACHN renal 102% | CAKI-1 renal 98.6% | A498 renal 121% | CCRF-CEM leukemia 103% | MOLT-4 leukemia 106% | SR leukemia 89.4% | RPMI-8226 leukemia 97% | OVCAR-8 ovarian 112% | OVCAR-5 ovarian 105% | OVCAR-4 ovarian 114% | SK-OV-3 ovarian 112% | IGROV1 ovarian 104% | OVCAR-3 ovarian 122% | HS 578T breast 101% | NCI/ADR-RES ovarian 105%

CN1CCCN(Cc2ccc(C(=O)Nc3cccc(Nc4ccc5c(O)cccc5n4)c3)cc2C(F)(F)F)CC1
active: SK-MEL-2 melanoma -76.5% | EKVX NSCLC -87% | SN12C renal -86.1% | UO-31 renal -56.1% | TK-10 renal -65.3% | ACHN renal -74.7% | CAKI-1 renal -85.3% | CCRF-CEM leukemia 8.39% | MOLT-4 leukemia 9.64% | RPMI-8226 leukemia 2.61% | OVCAR-8 ovarian -22% | OVCAR-5 ovarian -82.1% | OVCAR-4 ovarian -43.5% | SK-OV-3 ovarian -58.9% | IGROV1 ovarian -78.9% | OVCAR-3 ovarian -35.8% | HS 578T breast -41.2%
inactive: A498 renal 61.8% | SR leukemia 11.4% | NCI/ADR-RES ovarian 37.7%

O=c1oc2ccccc2cc1-c1csc(N=Nc2c(O)[nH]c3ccc(Br)cc23)n1
inactive: SK-MEL-2 melanoma 60.3% | EKVX NSCLC 73.7% | SN12C renal 85.3% | UO-31 renal 82.7% | TK-10 renal 86.8% | ACHN renal 48.8% | CAKI-1 renal 84.5% | A498 renal 54.1% | CCRF-CEM leukemia 99.8% | MOLT-4 leukemia 103% | SR leukemia 97.1% | RPMI-8226 leukemia 99.7% | OVCAR-8 ovarian 79.1% | OVCAR-5 ovarian 98.9% | OVCAR-4 ovarian 87.2% | SK-OV-3 ovarian 91.9% | IGROV1 ovarian 79.5% | OVCAR-3 ovarian 89.7% | HS 578T breast 33.7% | NCI/ADR-RES ovarian 76.2%

N#Cc1c(-c2ccc(Cl)cc2)cc(-c2ccccc2)nc1OCc1ccccc1
inactive: SK-MEL-2 melanoma 76% | EKVX NSCLC 52.6% | SN12C renal 87.8% | UO-31 renal 65.6% | TK-10 renal 97.8% | ACHN renal 75% | CAKI-1 renal 73.8% | A498 renal 118% | CCRF-CEM leukemia 79.9% | MOLT-4 leukemia 47.8% | SR leukemia 42.2% | RPMI-8226 leukemia 60.3% | OVCAR-8 ovarian 93% | OVCAR-5 ovarian 92.9% | OVCAR-4 ovarian 76.9% | SK-OV-3 ovarian 83.1% | IGROV1 ovarian 87% | OVCAR-3 ovarian 97.9% | HS 578T breast 85.2% | NCI/ADR-RES ovarian 76%

O=c1[nH]c2ccccc2cc1CSc1ccc(Nc2nccc(-c3ccc(Cl)cc3)n2)cc1
inactive: CCRF-CEM leukemia 57.1% | MOLT-4 leukemia 59.8% | SR leukemia 59.2% | RPMI-8226 leukemia 21.2% | IGROV1 ovarian 11%
active: SK-MEL-2 melanoma 4.31% | EKVX NSCLC -49.6% | SN12C renal -47.7% | UO-31 renal -70.4% | TK-10 renal -64.2% | ACHN renal -89.9% | CAKI-1 renal -83.5% | A498 renal -65.3% | OVCAR-8 ovarian -52.9% | OVCAR-5 ovarian -19.5% | OVCAR-4 ovarian -76.8% | SK-OV-3 ovarian -15.1% | OVCAR-3 ovarian -73.9% | HS 578T breast -22.1% | NCI/ADR-RES ovarian -39%

CCCn1c(=O)c2[nH]c(-c3ccc(OCc4nc5ccc(C(F)(F)F)cc5[nH]4)cc3)nc2n(CCC)c1=O
active: OVCAR-8 ovarian -7.74%
inactive: SK-MEL-2 melanoma 66.8% | EKVX NSCLC 53.2% | SN12C renal 53.5% | UO-31 renal 52.1% | TK-10 renal 96.2% | ACHN renal 64.7% | CAKI-1 renal 43.6% | A498 renal 51.1% | CCRF-CEM leukemia 35.3% | MOLT-4 leukemia 11.5% | SR leukemia 24.6% | RPMI-8226 leukemia 28.1% | OVCAR-5 ovarian 82.3% | OVCAR-4 ovarian 60% | SK-OV-3 ovarian 90.7% | IGROV1 ovarian 62.7% | OVCAR-3 ovarian 52.5% | HS 578T breast 33.4% | NCI/ADR-RES ovarian 55.8%

COc1cc(C2CC(c3ccc(C)cc3)=Nc3c(N)nc(N)nc3N2)ccc1Oc1nc(Nc2ccc(F)cc2)nc(N(C)C)n1 (stereo not given)
active: SR leukemia 0.613%
inactive: SK-MEL-2 melanoma 72.9% | EKVX NSCLC 70.1% | SN12C renal 68.6% | UO-31 renal 53.3% | TK-10 renal 101% | ACHN renal 47.1% | CAKI-1 renal 49.4% | A498 renal 96.5% | CCRF-CEM leukemia 47.1% | MOLT-4 leukemia 13.2% | RPMI-8226 leukemia 22.3% | OVCAR-8 ovarian 61.2% | OVCAR-5 ovarian 99.6% | OVCAR-4 ovarian 50.9% | SK-OV-3 ovarian 100% | IGROV1 ovarian 53.8% | OVCAR-3 ovarian 56.2% | HS 578T breast 57.6% | NCI/ADR-RES ovarian 51.7%

COc1ccc(-c2cc(-c3cc(C(=O)c4ccc(Br)cc4)n4ccc(C)cc34)nc(N)c2C#N)cc1
inactive: SK-MEL-2 melanoma 107% | EKVX NSCLC 89.8% | SN12C renal 92.9% | UO-31 renal 64.3% | TK-10 renal 132% | ACHN renal 81.8% | CAKI-1 renal 68.1% | A498 renal 134% | CCRF-CEM leukemia 98.2% | MOLT-4 leukemia 101% | SR leukemia 79.1% | RPMI-8226 leukemia 86.8% | OVCAR-8 ovarian 66.3% | OVCAR-5 ovarian 91.8% | OVCAR-4 ovarian 86.1% | SK-OV-3 ovarian 105% | IGROV1 ovarian 90% | OVCAR-3 ovarian 108% | HS 578T breast 90.8% | NCI/ADR-RES ovarian 82.6%

C/C(=N\NC(N)=S)c1ccc(Nc2nc(SC(C)C)nc(-c3ccccc3)c2C#N)cc1
inactive: SK-MEL-2 melanoma 89.3% | EKVX NSCLC 75.9% | SN12C renal 63.5% | UO-31 renal 77.5% | TK-10 renal 98.1% | ACHN renal 58.3% | CAKI-1 renal 74.6% | A498 renal 123% | CCRF-CEM leukemia 76.3% | MOLT-4 leukemia 77.5% | SR leukemia 79.9% | RPMI-8226 leukemia 72.3% | OVCAR-8 ovarian 30.5% | OVCAR-5 ovarian 75.6% | OVCAR-4 ovarian 57.7% | SK-OV-3 ovarian 90% | IGROV1 ovarian 81.3% | OVCAR-3 ovarian 67.3% | HS 578T breast 18.7% | NCI/ADR-RES ovarian 61.6%

CC(=O)C1=C(C)NC(SCC(=O)Nc2ccc(S(=O)(=O)Nc3cc(C)on3)cc2)=NC1c1ccccc1 (stereo not given)
inactive: SK-MEL-2 melanoma 119% | EKVX NSCLC 101% | SN12C renal 111% | UO-31 renal 89.2% | TK-10 renal 112% | ACHN renal 106% | CAKI-1 renal 99.8% | A498 renal 109% | CCRF-CEM leukemia 98% | MOLT-4 leukemia 109% | SR leukemia 94.1% | RPMI-8226 leukemia 99.8% | OVCAR-8 ovarian 107% | OVCAR-5 ovarian 109% | OVCAR-4 ovarian 100% | SK-OV-3 ovarian 101% | IGROV1 ovarian 114% | OVCAR-3 ovarian 107% | HS 578T breast 95.6% | NCI/ADR-RES ovarian 103%

CN1CCO/C1=C(/NC(=O)c1ccc(Cl)cc1)[P+](c1ccccc1)(c1ccccc1)c1ccccc1
inactive: SK-MEL-2 melanoma 90.9% | EKVX NSCLC 81.2% | SN12C renal 92.4% | UO-31 renal 86.7% | TK-10 renal 99.6% | ACHN renal 110% | CAKI-1 renal 103% | A498 renal 125% | CCRF-CEM leukemia 77.9% | MOLT-4 leukemia 87.9% | SR leukemia 80.9% | RPMI-8226 leukemia 24.8% | OVCAR-8 ovarian 89% | OVCAR-5 ovarian 92.1% | OVCAR-4 ovarian 83.3% | SK-OV-3 ovarian 106% | IGROV1 ovarian 59.4% | OVCAR-3 ovarian 64.1% | HS 578T breast 93.7% | NCI/ADR-RES ovarian 103%

COc1ccc(NC(=O)Nc2ccc(OCC(=O)N=Nc3c(O)[nH]c4ccc([N+](=O)[O-])cc34)cc2)cc1
inactive: SK-MEL-2 melanoma 89.4% | EKVX NSCLC 83.7% | SN12C renal 72.5% | UO-31 renal 94.3% | TK-10 renal 113% | ACHN renal 102% | CAKI-1 renal 92.5% | A498 renal 101% | CCRF-CEM leukemia 93.7% | MOLT-4 leukemia 100% | SR leukemia 92.4% | RPMI-8226 leukemia 110% | OVCAR-8 ovarian 37.1% | OVCAR-5 ovarian 124% | OVCAR-4 ovarian 59.8% | SK-OV-3 ovarian 93.9% | IGROV1 ovarian 92.6% | OVCAR-3 ovarian 24.6% | HS 578T breast 39% | NCI/ADR-RES ovarian 91.1%
